Several values for one entry are separate records, joined by “and”; a condition that tells them apart may be missing. Identical values can stand only once. Inconclusive results are not listed. Where a structure was tested more than once in an assay, its records may differ in their call. Activity calls are given as the source filed them. Unless noted, calls come from the whole dose curve; as a rule, active = well fitted curve in the direction sought with a large enough effect; inconclusive = small, poorly fitted or top-dose-only effect, or another doubt; inactive = no such curve, though single readings can be large; an effect the other way counts as inactive or inconclusive.
Assays:
[1] = AP1 Signaling Pathway (AID 357; active = well fitted curve in either direction with a large enough effect, not every such curve was filed as active;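 note: ME-180 reporter cells stimulated with EGF at its EC50 level; % is set by controls: 0 for no effect and ±100 for the full control effect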); conditions: ME-180 AP-1-bla reporter, EGF-induced, beta-lactamase ratio, 5 h; series mostly up to 17.2 µM
Procedure, shortened: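 Read-out was the 460nm/530nm emission ratio (excitation 405nm) after CCF4 loading for 2.5 hours at room temperature. Cells carried an AP-1-driven beta-lactamase reporter, were stimulated with EC50 EGF plus compound for 5 hours, and AC50 values came from titrations.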

[2] = target: Cytochrome P450 1A2 (Homo sapiens) (UniProt P05177); experiment: p450-cyp1a2 (AID 410; calls by dose curve; note: potency is the fitted concentration of half-maximal effect;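 for activity change, negative = inhibition: -100% = full effect of reference inhibitor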); conditions: recombinant CYP1A2, luciferin-ME demethylation, luminescence; series mostly up to 25.6 µM
Procedure, shortened: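 Luminescent readout of luciferin formed from Luciferin-ME by human CYP1A2; data normalized against complete inhibition by 57 uM furafylline. Enzyme 20nM, substrate 100uM at Km, 100mM KPO4 buffer, 60 min reaction at room temperature.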

[3] = NFAT Signaling Pathway (AID 444; active = well fitted curve in either direction with a large enough effect, not every such curve was filed as active;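 note: carbachol stimulus at about its EC50 of 1 µM final; % is set by controls: 0 for no effect and ±100 for the full control effect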); conditions: Jurkat NFAT-bla M1, carbachol, beta-lactamase ratio, 5 h; at 17.2 µM (top of the series)
Procedure, shortened: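 Read-out: CCF4 FRET ratio (460 nm/530 nm) after 1 h RT dye loading, used for %activity and AC50 from titration series. Cells: Jurkat NFAT-β-lactamase/M1 line, treated with compound plus 1 uM carbachol for 5 h, 37 °C.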

[4] = Stat Signaling Pathway (AID 446; active = well fitted curve in either direction with a large enough effect, not every such curve was filed as active;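 note: ME-180 cervical cancer cells given 40 pM IL-6 alongside compound; SIE-controlled beta-lactamase reporter measured as 460/530 nm FRET emission ratio; % is set by controls: 0 for no effect and ±100 for the full control effect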); conditions: ME-180 SIE beta-lactamase reporter, IL-6 stimulated, 5 h; series mostly up to 17.2 µM
Procedure, shortened: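 ME-180 SIE-bla cells; overnight plating; cpd + IL-6 40 pM, 5 h, 37 C; LiveBLAzer 2.5 h RT; 460/530 nm emission ratio. Normalized to 300 pM IL-6 and 125 nM JAK inhibitor controls.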

[5] = target: Glucocorticoid receptor (Homo sapiens) (UniProt P04150); experiment: GR-GFP Redistribution (AID 450;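 active = compounds whose dose series gives a full or clear partial fitted curve of increased nuclear translocation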; note: potency is the fitted concentration of half-maximal effect); conditions: U2OS GR-GFP nuclear translocation, laser cytometry, 2 h
[6] = target: Glucocorticoid receptor (Homo sapiens) (UniProt P04150); experiment: GR-EFC Redistribution (AID 451; calls by dose curve; note: potency is the fitted concentration of half-maximal effect); conditions: CHO-K1 GR-EFC translocation, beta-gal luminescence, 2 h
Procedure, shortened: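 Translocation of GR-ED fusion to nuclear EA restores b-gal, read by luminescence after 1 h room-temperature detection. Engineered CHO-K1 biosensor cells, 1,000/well, exposed 2 h at 37 C to titrations up to 46 uM final.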

[7] = target: 3',5'-cyclic-AMP phosphodiesterase 4B (Homo sapiens) (UniProt Q07343); experiment: qHTS Assay for Inhibitors of PDE-IV (AID 607; active = well fitted activation curve with a large enough effect in the main read-out, with a control signal flat, not every such curve was filed as active; note: % of control where 0% means no effect); conditions: HEK293 ACTOne CNG channel cells, membrane potential fluorescence; series mostly up to 22.9 µM
Procedure, shortened: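 ACTOne HEK293 cells carry a modified cAMP-gated CNG channel and express endogenous PDE4; plated 1000 cells/well, compounds up to 22.9 uM final. Membrane-potential dye fluorescence (ex 535/em 590) was read; parental cells received 10 uM forskolin + 100 uM RO 20-1724.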

[8] = qHTS Assay for Lipid Storage Modulators (AID 1519; calls by dose curve); conditions: Drosophila S3 cells, BODIPY lipid droplet/cell ratio, laser cytometry, cells loaded with oleic acid; for activity change, negative = inhibition: at 25.7 µM (top of the series)
Procedure, shortened: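 Cells seeded at 5,000 per well were treated with compounds over a concentration series and loaded with oleic acid (400 uM, as added). Lipid droplet fluorescence (488 nm excitation, 500-530 nm channel) was read by laser-scanning cytometry and normalized to 20 uM Triacsin C.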

[9] = target: ATP-dependent 6-phosphofructokinase (Trypanosoma brucei brucei) (UniProt O15648); experiment: qHTS Assay to Find Inhibitors of T. brucei phosphofructokinase: hit validation (AID 492961);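 note: luminescence reports ADP formed as PFK phosphorylates fructose-6-phosphate with ATP; % is set by controls: 0 for no effect and ±100 for the full control effect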; conditions: T. brucei PFK, ADP-Glo luminescence; series mostly up to 51.4 µM
Procedure, shortened: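 In this biochemical qHTS validation, titrated compounds were tested against 1.25 nM PFK with 0.1 mM ATP and 0.5 mM F6P. Percent activity came from controls lacking or containing enzyme.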

[10] = target: Ubiquitin carboxyl-terminal hydrolase 1 (Homo sapiens) (UniProt O94782); experiment: Inhibitors of USP1/UAF1: Pilot qHTS (AID 504865); conditions: purified USP1/UAF1, Ub-rhodamine cleavage fluorescence; series mostly up to 114 µM;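 note: rhodamine fluorescence freed from ubiquitin-rhodamine substrate followed over time; top concentration of the series differs between compounds; % is set by controls: 0 for no effect and ±100 for the full control effect; nearly all actives have a fitted effect of over 35% in size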
Procedure, shortened: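 USP1/UAF1 complex at 1 nM preincubated 15 min at room temperature with compound, then Ub-Rho substrate added at 150 nM final. Fluorescence (480/540 nm) read kinetically in 50 mM HEPES pH 7.8, 0.5 mM EDTA, 1 mM TCEP, 0.1 mg/ml BSA, 0.01% Tween-20.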

[11] = target: Luciferin 4-monooxygenase (Photinus pyralis) (UniProt P08659); experiment: Biochemical firefly luciferase enzyme assay for NPC (AID 624030);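 note: purified P. pyralis luciferase at 10 nM with luciferin and ATP substrate; 0% = DMSO and -100% = full luciferase inhibition by PTC124 control; nearly all actives have a fitted effect of over 70% in size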; conditions: purified P. pyralis luciferase, luminescence, 5 min; series mostly up to 58.6 µM
Procedure, shortened: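 Direct inhibition of firefly luciferase enzyme (10 nM final, 50 mM Tris Acetate) assessed by luminescence within 5 minutes. Percent activity scaled between DMSO and PTC124 positive control, with concentration-effect curves classified by fit quality and response.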

[12] = S16 Schwann cell PMP22 intronic element firefly luciferase assay (AID 624032); conditions: S16 rat Schwann cells, PMP22 element FLuc, 24 h; series mostly up to 57.5 µM;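 note: plate controls were DMSO for no effect and PTC124 positive control mean for full effect; nearly all actives have a fitted effect of over 30% in size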
Procedure, shortened: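 Luciferase reporter of PMP22 intronic-element expression in stably transfected S16 rat Schwann cells, read by ONE-Glo luminescence after 24 h compound exposure at 37 C. Activity scaled between DMSO (0%) and positive-control PTC124; concentration-effect curves quality-classified.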

[13] = qHTS profiling for inhibitors of Plasmodium falciparum proliferation (AID 504749);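 note: 0% = DMSO vehicle and full inhibition = artemisinin control; nearly all actives have a fitted effect of over 60% in size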; conditions: P. falciparum in erythrocytes, SYBR Green DNA, 72 h
Procedure, shortened: (§1)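 Infected RBCs, 0.3% parasitemia/2.5% Hct final; cpd 72 h, 37 C, 5% CO2; lysis buffer with saponin/triton/SYBR Green I, o/n RT dark; FI 485/535; norm. to artemisinin (0.29 uM) and DMSO.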

[14] = tested on: C2A; experiment: as above; conditions: P. falciparum in erythrocytes, SYBR Green DNA, 72 h; series mostly up to 28.7 µM
Procedure, shortened: as §1

[15] = tested on: CP192; experiment: as above; conditions: P. falciparum in erythrocytes, SYBR Green DNA, 72 h; series mostly up to 28.7 µM
Procedure, shortened: as §1

[16] = tested on: CP262; experiment: as above; conditions: P. falciparum in erythrocytes, SYBR Green DNA, 72 h; series mostly up to 28.7 µM
Procedure, shortened: as §1

[17] = tested on: FAB9; experiment: as above; conditions: P. falciparum in erythrocytes, SYBR Green DNA, 72 h; series mostly up to 28.7 µM
Procedure, shortened: as §1

[18] = target: Mitogen-activated protein kinase 10 (Mus musculus) (UniProt Q61831); experiment: JNK3 AlphaScreen Assay (AID 530; active = well fitted curve in either direction with a large enough effect, not every such curve was filed as active); conditions: JNK3 lysate, c-Jun phosphorylation; series mostly up to 57.1 µM
Procedure, shortened: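 Compound titrations were preincubated 15 minutes at room temperature with substrate, antibody and pre-activated JNK3-containing HepG2 lysate. Reactions were started with 10 uM ATP and stopped with EDTA-containing bead buffer for AlphaScreen detection.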

[19] = target: Cytochrome P450 3A4 (Homo sapiens) (UniProt P08684); experiment: qHTS Assay for Activators of Cytochrome P450 3A4 (AID 885); conditions: recombinant CYP3A4, Luciferin-PPXE luminescence, 60 min; series mostly up to 57.1 µM; note: nearly all actives have a fitted effect of over 65% in size
Procedure, shortened: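 20nM CYP3A4 + 25uM Luciferin-PPXE (=KM), 200mM KPO4; cpd 10 min RT; NADPH regen, 60 min RT; stop w/ detection buffer, 20 min; luminescence. Normalized to 57 uM ketoconazole.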

[20] = measured here: cell count channel max response
[21] = measured here: lipid channel max response
[22] = at 12.8 µM (top of the series), parasite line A
[23] = at 12.8 µM (top of the series), parasite line B

Chain of ATP-dependent 6-phosphofructokinase (Trypanosoma brucei brucei) (O15648 whole entry, looked up): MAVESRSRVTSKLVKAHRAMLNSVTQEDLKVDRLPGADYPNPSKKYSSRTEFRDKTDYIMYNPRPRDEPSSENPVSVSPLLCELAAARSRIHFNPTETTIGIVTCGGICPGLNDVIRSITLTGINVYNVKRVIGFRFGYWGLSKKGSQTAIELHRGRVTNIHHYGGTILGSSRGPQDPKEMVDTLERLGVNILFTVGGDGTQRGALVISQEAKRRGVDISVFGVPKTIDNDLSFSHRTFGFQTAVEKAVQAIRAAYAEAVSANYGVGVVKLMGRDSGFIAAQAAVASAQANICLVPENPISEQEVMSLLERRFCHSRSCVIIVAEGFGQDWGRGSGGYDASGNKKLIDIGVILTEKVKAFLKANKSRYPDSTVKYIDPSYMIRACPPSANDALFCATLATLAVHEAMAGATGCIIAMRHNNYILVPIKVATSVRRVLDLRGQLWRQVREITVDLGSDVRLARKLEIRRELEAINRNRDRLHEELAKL
Chain of Ubiquitin carboxyl-terminal hydrolase 1 (Homo sapiens) (O94782 whole entry, looked up): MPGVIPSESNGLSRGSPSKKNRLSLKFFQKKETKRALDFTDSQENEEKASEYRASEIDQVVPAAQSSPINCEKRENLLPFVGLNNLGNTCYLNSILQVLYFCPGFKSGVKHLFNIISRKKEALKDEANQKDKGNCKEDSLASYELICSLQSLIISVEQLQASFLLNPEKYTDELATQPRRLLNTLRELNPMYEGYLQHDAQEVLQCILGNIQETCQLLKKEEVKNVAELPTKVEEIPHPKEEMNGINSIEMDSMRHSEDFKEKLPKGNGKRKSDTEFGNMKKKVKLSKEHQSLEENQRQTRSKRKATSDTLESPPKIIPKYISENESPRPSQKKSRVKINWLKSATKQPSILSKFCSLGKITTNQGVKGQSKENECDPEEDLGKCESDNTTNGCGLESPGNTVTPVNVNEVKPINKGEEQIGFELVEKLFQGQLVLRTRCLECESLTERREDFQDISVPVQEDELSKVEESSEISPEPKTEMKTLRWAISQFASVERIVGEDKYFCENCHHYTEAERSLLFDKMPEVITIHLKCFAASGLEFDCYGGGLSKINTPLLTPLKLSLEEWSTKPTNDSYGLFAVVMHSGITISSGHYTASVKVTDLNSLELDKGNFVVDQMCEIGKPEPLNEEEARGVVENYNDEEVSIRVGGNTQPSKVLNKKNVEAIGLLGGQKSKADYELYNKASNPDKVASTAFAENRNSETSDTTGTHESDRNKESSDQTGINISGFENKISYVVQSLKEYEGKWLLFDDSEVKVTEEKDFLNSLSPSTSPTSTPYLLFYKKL
Chain of Cytochrome P450 1A2 (Homo sapiens) (P05177 whole entry, looked up): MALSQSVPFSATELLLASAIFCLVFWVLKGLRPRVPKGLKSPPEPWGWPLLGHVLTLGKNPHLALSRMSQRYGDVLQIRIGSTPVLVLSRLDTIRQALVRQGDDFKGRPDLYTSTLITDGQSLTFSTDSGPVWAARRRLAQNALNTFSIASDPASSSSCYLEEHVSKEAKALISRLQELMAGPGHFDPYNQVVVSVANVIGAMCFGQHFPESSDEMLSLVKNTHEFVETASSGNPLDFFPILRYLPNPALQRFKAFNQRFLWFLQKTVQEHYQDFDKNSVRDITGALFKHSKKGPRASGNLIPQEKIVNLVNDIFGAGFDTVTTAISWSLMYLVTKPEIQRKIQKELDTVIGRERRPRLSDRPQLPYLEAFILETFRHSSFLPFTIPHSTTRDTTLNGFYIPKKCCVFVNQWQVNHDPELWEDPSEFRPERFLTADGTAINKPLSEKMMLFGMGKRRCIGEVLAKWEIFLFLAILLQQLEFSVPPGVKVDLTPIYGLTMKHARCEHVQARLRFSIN
Chain of Glucocorticoid receptor (Homo sapiens) (P04150 whole entry, looked up, the tested form may be a part): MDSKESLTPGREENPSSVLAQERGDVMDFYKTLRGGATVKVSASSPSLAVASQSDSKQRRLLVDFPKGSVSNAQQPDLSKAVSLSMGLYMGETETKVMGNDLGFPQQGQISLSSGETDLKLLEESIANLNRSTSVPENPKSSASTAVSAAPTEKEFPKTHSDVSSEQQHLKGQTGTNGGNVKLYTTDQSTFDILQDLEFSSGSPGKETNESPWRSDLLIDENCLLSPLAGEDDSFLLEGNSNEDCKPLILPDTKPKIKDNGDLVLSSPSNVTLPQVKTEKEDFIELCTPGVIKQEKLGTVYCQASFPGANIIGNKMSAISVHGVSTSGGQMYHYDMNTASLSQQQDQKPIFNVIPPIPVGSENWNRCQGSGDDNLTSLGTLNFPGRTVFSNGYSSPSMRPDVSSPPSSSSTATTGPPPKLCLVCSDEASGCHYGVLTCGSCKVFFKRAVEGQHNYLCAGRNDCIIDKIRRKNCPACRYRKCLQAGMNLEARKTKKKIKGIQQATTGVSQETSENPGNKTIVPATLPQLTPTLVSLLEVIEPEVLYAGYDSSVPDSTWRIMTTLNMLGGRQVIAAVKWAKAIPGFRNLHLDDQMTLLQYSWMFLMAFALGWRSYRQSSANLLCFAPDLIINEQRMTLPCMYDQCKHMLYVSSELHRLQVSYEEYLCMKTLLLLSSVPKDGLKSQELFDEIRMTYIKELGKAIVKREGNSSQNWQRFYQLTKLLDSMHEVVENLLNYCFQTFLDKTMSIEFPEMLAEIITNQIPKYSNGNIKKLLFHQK
Chain of 3',5'-cyclic-AMP phosphodiesterase 4B (Homo sapiens) (Q07343 whole entry, looked up): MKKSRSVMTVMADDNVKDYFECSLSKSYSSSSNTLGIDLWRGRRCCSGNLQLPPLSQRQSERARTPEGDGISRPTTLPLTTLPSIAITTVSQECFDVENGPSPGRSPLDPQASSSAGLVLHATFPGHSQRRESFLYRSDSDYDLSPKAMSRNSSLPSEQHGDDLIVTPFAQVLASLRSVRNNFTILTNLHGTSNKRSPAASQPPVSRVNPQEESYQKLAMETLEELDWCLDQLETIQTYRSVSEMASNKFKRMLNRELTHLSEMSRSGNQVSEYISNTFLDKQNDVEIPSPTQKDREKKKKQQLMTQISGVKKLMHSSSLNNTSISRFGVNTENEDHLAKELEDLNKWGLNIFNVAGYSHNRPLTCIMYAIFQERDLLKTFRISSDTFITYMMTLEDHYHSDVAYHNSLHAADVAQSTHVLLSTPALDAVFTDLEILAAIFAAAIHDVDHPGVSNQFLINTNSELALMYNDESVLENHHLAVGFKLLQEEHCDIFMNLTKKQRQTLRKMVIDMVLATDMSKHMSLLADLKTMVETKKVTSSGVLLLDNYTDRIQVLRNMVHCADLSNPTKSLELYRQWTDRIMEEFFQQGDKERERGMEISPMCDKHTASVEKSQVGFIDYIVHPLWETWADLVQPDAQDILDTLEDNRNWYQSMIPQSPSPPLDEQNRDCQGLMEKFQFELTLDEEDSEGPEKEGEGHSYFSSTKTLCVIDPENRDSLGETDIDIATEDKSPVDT
Chain of Luciferin 4-monooxygenase (Photinus pyralis) (P08659 whole entry, looked up): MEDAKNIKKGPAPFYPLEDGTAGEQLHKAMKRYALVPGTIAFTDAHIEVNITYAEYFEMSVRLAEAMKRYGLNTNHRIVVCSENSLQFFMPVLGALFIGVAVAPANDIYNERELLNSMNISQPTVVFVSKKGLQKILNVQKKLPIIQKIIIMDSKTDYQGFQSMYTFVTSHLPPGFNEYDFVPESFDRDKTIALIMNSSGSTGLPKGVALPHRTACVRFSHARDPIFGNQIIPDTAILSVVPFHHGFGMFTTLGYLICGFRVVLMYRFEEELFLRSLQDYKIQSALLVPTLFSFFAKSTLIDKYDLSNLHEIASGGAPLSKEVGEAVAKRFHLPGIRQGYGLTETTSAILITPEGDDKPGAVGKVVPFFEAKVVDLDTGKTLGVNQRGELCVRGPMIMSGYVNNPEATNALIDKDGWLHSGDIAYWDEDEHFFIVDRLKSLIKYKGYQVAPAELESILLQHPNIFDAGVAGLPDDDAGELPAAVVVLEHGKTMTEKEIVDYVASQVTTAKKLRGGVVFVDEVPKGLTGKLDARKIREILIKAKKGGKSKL
Chain of Cytochrome P450 3A4 (Homo sapiens) (P08684 whole entry, looked up): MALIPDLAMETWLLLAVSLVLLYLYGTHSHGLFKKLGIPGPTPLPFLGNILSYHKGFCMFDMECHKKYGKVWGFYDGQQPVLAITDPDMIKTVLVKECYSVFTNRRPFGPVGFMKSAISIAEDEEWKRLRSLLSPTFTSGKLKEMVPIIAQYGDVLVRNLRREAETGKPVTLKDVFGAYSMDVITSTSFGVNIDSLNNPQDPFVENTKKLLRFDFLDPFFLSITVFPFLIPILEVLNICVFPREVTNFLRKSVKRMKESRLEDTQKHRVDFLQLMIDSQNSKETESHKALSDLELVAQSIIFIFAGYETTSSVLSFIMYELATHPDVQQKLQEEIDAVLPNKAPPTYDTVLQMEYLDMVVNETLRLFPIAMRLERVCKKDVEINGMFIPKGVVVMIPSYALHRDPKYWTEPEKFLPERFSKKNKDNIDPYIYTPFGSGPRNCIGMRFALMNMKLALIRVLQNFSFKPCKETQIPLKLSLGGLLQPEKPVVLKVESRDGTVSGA

C[C@H](N)[C@@H](O)c1ccccc1
inactive: outcome [1] | Potency [2] | activity change, negative = inhibition [3] 10.1% | outcome [4] | Potency [5] > 20.6 µM | Potency [6] > 20.6 µM | Potency [7] | activity change, negative = inhibition [8] 1.99% | Potency [9] | Potency [10] | Potency [11] | Potency [12] | activity, negative = inhibition [13, 22] -2.43% | activity, negative = inhibition [13, 23] 9.04% | Potency [14] | Potency [15] | Potency [16] | Potency [17]
20.5%: max response [8, 21]
17%: max response [8, 20]

CC(C)c1c(CN(C)[C@@H](C)Cc2ccccc2)n(C)n(-c2ccccc2)c1=O
-14.7%: max response [8, 21]
inactive: outcome [1] | Potency [2] | activity change, negative = inhibition [3] -17.7% | outcome [4] | Potency [5] > 20.6 µM | Potency [6] > 20.6 µM | outcome [18] | Potency [7] | Potency [19] | activity change, negative = inhibition [8] -3.14% | Potency [9] | Potency [11] | Potency [12] | activity, negative = inhibition [13, 22] 6.98% | Potency [14] | Potency [15] | Potency [16] | Potency [17]
-13.6%: max response [8, 20]

C=C1[C@@H]2C[C@@]3([C@H]1O)[C@H]1C[C@@H]4[C@@]5(C)CC[C@H](O)[C@]4([C@H]1N(CC)C5)[C@H]3C[C@H]2O
-11.5%: max response [8, 20]
-13.2%: max response [8, 21]
inactive: outcome [1] | Potency [2] | activity change, negative = inhibition [3] -13% | outcome [4] | Potency [5] > 20.6 µM | Potency [6] > 20.6 µM | outcome [18] | Potency [7] | activity change, negative = inhibition [8] -1.27% | Potency [10]

CN1CCc2cc3c(cc2[C@@H]1O)OCO3
4.41%: max response [8, 20]
3.98%: max response [8, 21]
inactive: outcome [1] | Potency [2] | activity change, negative = inhibition [3] -5.65% | outcome [4] | Potency [5] > 20.6 µM | Potency [6] > 20.6 µM | outcome [18] | Potency [7] | activity change, negative = inhibition [8] 0.396% | Potency [10]

N[C@H]1C[C@H]1c1ccccc1
3.84%: max response [8, 21]
5.35%: max response [8, 20]
inactive: outcome [1] | activity change, negative = inhibition [3] -3.83% | outcome [4] | outcome [18] | Potency [7] | activity change, negative = inhibition [8] -0.294% | Potency [9] | Potency [10] | Potency [11] | Potency [12] | activity, negative = inhibition ([13]; at 28.7 µM (top of the series), parasite line A) 10.1% | activity, negative = inhibition ([13]; at 28.7 µM (top of the series), parasite line B) 3.27% | Potency [14] | Potency [15] | Potency [16] | Potency [17]
active: Potency [2] 5.01 µM

CC(=O)OCC(=O)[C@@H]1CC[C@H]2[C@H]3CC[C@H]4C[C@@H](O)CC[C@]4(C)[C@@H]3C(=O)C[C@@]12C
-23.1%: max response [8, 20]
-26.2%: max response [8, 21]
inactive: outcome [1] | Potency [2] | outcome [4] | Potency [5] > 20.6 µM | Potency [6] > 20.6 µM | Potency [7] | activity change, negative = inhibition [8] -5.39% | Potency [9] | Potency [10] | Potency [11] | Potency [12] | activity, negative = inhibition [13, 22] 5.9% | activity, negative = inhibition [13, 23] 17.2% | Potency [14] | Potency [15] | Potency [16] | Potency [17]

COc1cc2c(cc1OC)[C@H](C)NCC2
inactive: outcome [1] | activity change, negative = inhibition [3] 4.97% | outcome [4] | Potency [5] > 20.6 µM and > 46 µM | Potency [6] > 20.6 µM and > 46 µM | outcome [18] | Potency [7] | activity change, negative = inhibition [8] -2.81% | Potency [10]
-9.32%: max response [8, 21]
-4.52%: max response [8, 20]
inactive and 20 µM (active): Potency [2]

C=C1[C@@H]2CC[C@H]3[C@@]4(C)C[C@@H](O[C@@H]5O[C@H](CO)[C@H](OS(=O)(=O)O)[C@@H](OS(=O)(=O)O)[C@@H]5OC(=O)CC(C)C)C[C@@H](C(=O)O)[C@H]4CC[C@@]3(C2)[C@H]1O
-28.9%: max response [8, 21]
inactive: outcome [1] | Potency [2] | activity change, negative = inhibition [3] 13.2% | outcome [4] | Potency [5] > 20.6 µM | Potency [6] > 20.6 µM | outcome [18] | Potency [7] | activity change, negative = inhibition [8] -6.46% | Potency [10]
-23.7%: max response [8, 20]

CC(C)[C@@]1(NC(=O)[C@@H]2C[C@H]3c4cccc5[nH]cc(c45)C[C@@H]3N(C)C2)O[C@]2(O)[C@H]3CCCN3C(=O)CN2C1=O
inactive: outcome [1] | Potency [2] | activity change, negative = inhibition [3] -1.94% | outcome [4] | Potency [5] > 20.6 µM | Potency [6] > 20.6 µM | outcome [18] | Potency [7] | activity change, negative = inhibition [8] 1.9% | Potency [10]
8.08%: max response [8, 20]
10.3%: max response [8, 21]

C=C1C/C(=C\C)C(=O)O[C@@H]2CCN3CC=C(COC(=O)[C@@]1(C)O)[C@H]23
inactive: outcome [1] | Potency [2] | activity change, negative = inhibition [3] -7.46% | outcome [4] | Potency [5] > 20.6 µM | Potency [6] > 20.6 µM | outcome [18] | Potency [7] | Potency [19] | activity change, negative = inhibition [8] 1.53% | Potency [10]
8.7%: max response [8, 20]
10.5%: max response [8, 21]

CC(=O)N[C@@H]1CCSC1=O
-9.82%: max response [8, 20]
-4.81%: max response [8, 21]
inactive: outcome [1] | Potency [2] | activity change, negative = inhibition [3] -13% | outcome [4] | Potency [5] > 20.6 µM | Potency [6] > 20.6 µM | outcome [18] | Potency [7] | activity change, negative = inhibition [8] 1.07% | Potency [10] | Potency [11]
